TDP1 inh: inhibitors of human tyrosyl-DNA phosphodiesterase TDP1; Q9NUW8; recombinant TDP1, AlphaScreen DNA substrate cleavage; Potency, µM (top dose mostly 130 µM), inactives show at the top dose activity change, negative = inhibition, most hits filed as inhibitors; 350,000 tested, 0.28% active; further: potency means the concentration at half of the fitted maximal effect; on the % scale 0 is the no-effect control and ±100 the full control effect; nearly all actives have a fitted effect of over 40% in size
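Signal: AlphaScreen proximity between streptavidin donor and anti-FITC acceptor beads on intact substrate. Reaction: Tdp1 1 nM, substrate 15 nM final, 5 min RT after 15 min compound preincubation.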
Pol beta inh: blocks human DNA polymerase beta activity | P06746 | Pol beta primer extension/strand displacement, fluorescence kinetic | Potency, µM (top dose mostly 114 µM), inactives show at the highest dose activity change, negative = inhibition, usual class: inhibitors | 340,000 tested, 1.3% active | AID 485314; further: potency means the concentration at half of the fitted maximal effect; on the % scale 0 is the no-effect control and ±100 the full control effect
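10 nM enzyme + cpd, 15 min RT; start with substrate 50 nM final; read 0 min and after 10 min RT. Corrected, normalized data; 4-parameter Hill curve fit.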
FEN1 inh: inhibitors of human flap endonuclease 1; Potency, µM (titrated, usually from 114 µM), inactives show top-dose activity change, negative = inhibition, actives largely listed as inhibitors; AID 588795; P39748; 390,000 tested, 0.35% active; Recombinant FEN1 flap cleavage, fluorescence, 15 min; further: potency means the concentration at half of the fitted maximal effect; on the % scale 0 is the no-effect control and ±100 the full control effect; nearly all actives have a fitted effect of over 65% in size
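Reaction started by adding substrate (50 nM final) to 10 nM enzyme after 15 min room-temperature compound preincubation. Reads at 0 and 15 min, with data normalized and fitted to a four-parameter Hill equation.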
Pol kappa inh-1: DNA polymerase kappa (human) inhibition; 400,000 tested, 0.53% active; Potency, µM (doses to about 107 µM), for the others: at the highest dose activity, negative = inhibition, most hits filed as inhibitors; Q9UBT6; purified Pol kappa, fluorescent DNA synthesis assay, 10 min; further: potency means the concentration at half of the fitted maximal effect; on the % scale 0 is the no-effect control and ±100 the full control effect
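Pol kappa 10 nM + cpd, 15 min RT; start w/ substrate 50 nM final; fluorescence kinetic read, 0 and 10 min. Neg ctrl: buffer, no enzyme.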
Pol iota inh: inhibitors of human DNA polymerase iota; Q9UNA4; Pol iota fluorescent replication assay, 10 min; Potency, µM (highest dose often 115 µM), without a hit: top-dose activity, negative = inhibition, actives largely listed as inhibitors; 390,000 tested, 1% active; AID 588590; further: potency means the concentration at half of the fitted maximal effect
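Fluorescent replication assay read twice, at 0 min and 10 min after adding 50 nM (final) substrate. Enzyme (10 nM) and compounds were first incubated 15 min at room temperature; enzyme-free buffer wells were negative controls.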
Pol eta inh-1: DNA polymerase eta (human) inhibition; Potency, µM (top dose mostly 114 µM), without a hit: at the top dose activity change, negative = inhibition, actives largely listed as inhibitors; recombinant Pol eta, fluorescent DNA replication assay; 390,000 tested, 1.2% active; AID 588591; Q9Y253; further: potency means the concentration at half of the fitted maximal effect; on the % scale 0 is the no-effect control and ±100 the full control effect
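Fluorescent replication assay: 50 nM final substrate added after a 15 min room-temperature compound preincubation with 10 nM enzyme. Signal taken at 0 min and again at 10 min.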
GALK inh confirm: confirmation of human galactokinase (GALK) inhibitors; shares compounds with Pol eta inh-1; purified GALK, Kinase-Glo ATP depletion luminescence; Potency, µM (titrated, usually from 115 µM), without a hit: at the top dose activity, negative = inhibition, usual class: inhibitors; 150 tested, 70% active; AID 2015
GALK redox cs: counter-screen for GALK inhibitors: redox cycling H2O2 generation; shares compounds with Pol eta inh-1; Phenol red-HRP H2O2 redox cycling, absorbance 600 nm; Potency, µM (doses to about 115 µM), for inactives: at the highest dose activity change, negative = H2O2 signal, usual class: inhibitors; 150 tested, 40% active
HEK293 viability: reduces HEK-293 cell viability in GALK counter-screen; shares compounds with Pol eta inh-1; HEK-293 viability, ATP luminescence (CellTiter-Glo), 24/48 h; Potency, µM (titrated, usually from 46.1 µM), without a hit: at the top dose activity change, negative = cytotoxicity, actives largely listed as inhibitors; 170 tested, 10% active; AID 2547; further: potency means the concentration at half of the fitted maximal effect; on the % scale 0 is the no-effect control and ±100 the full control effect
Pol kappa inh-2: confirmation of human DNA polymerase kappa inhibitors. shares compounds with Pol eta inh-1. purified Pol-kappa, fluorescent strand-displacement substrate. Potency, µM, usual class: inhibitors. 920 tested, 76% active; further: potency means the concentration at half of the fitted maximal effect
Pol eta inh-2: Pol eta (human) inhibition, cherry-pick confirmation. AID 720502. shares compounds with Pol eta inh-1. Potency, µM, actives largely listed as inhibitors. 2,600 tested, 64% active. Pol eta primer extension, TAMRA/BHQ fluorescence, 10 min; further: potency means the concentration at half of the fitted maximal effect
Numbers without * were called inactive; ? = inconclusive; . = no result given; [ ] = another dose, or the depositor's remark. Sampled rows, rich in hits. Any-hit rate of the full collection: about 2.4%. The call rests on the fitted dose curve; in most records, active means well fitted curve in the direction sought with a large enough effect; inconclusive means small, poorly fitted or top-dose-only effect, or another doubt; inactive means no such curve, though single readings can be large; an effect the other way counts as inactive or inconclusive.

SMILES	TDP1 inh	Pol beta inh	FEN1 inh	Pol kappa inh-1	Pol iota inh	Pol eta inh-1	Pol eta inh-2	others
CC(=O)c1cccc(NC(=O)C(C)OC(=O)c2ccc(S(C)(=O)=O)c([N+](=O)[O-])c2)c1 (stereo not given)	-1.6%	.	-22.0%	6.5%	-0.9%	.	.
COc1ccc(/C=N\NC(=O)c2ccc([N+](=O)[O-])c(C)c2)cc1COc1ccccc1C(N)=O	6.7%	?	79.4µM*	-11.7%	44.6%	-19.6%	.	Pol kappa inh-2=37.7*
Cc1cccc(CNc2ncnc3ccc(-c4ccoc4)cc23)c1	4.3%	.	-6.9%	4.4%	-9.6%	-10.9%	.	GALK inh confirm=?;GALK redox cs=-4.5%;HEK293 viability=3.2%
Cc1cc(C)c2c(CC(=O)NNC(=O)c3ccccc3)coc2c1	3.6%	-15.1%	-10.1%	-1.3%	25.8%	-9.1%	.
CN(C(=O)/C=C/c1ccco1)c1ccccc1C(=O)O	.	17.8µM*	2.9%	?	?	44.7µM*	?
CC(C)CC1=NN2C(=N)/C(=C\c3coc4ccccc4c3=O)C(=O)N=C2S1	1.2%	20µM*	31.6µM*	?	?	20µM*	75.7*
CCCCN(CCCC)C(=O)c1c[nH]c2ccc(S(=O)(=O)Nc3cccc(Cl)c3C)cc2c1=O	31.6µM*	35.5µM*	2.4%	-15.3%[60.1 µM]	79.4µM*	39.8µM*	75.7*	Pol kappa inh-2=15*
O=C(COc1ccccc1)Nc1ccc(S(=O)(=O)NCc2ccco2)cc1	0.9%	44.7µM*	2.3%	?	?	17.8µM*	?
O=C1c2ccccc2C(=O)c2c1cccc2N(CCO)CCO	.	18.6%	-21.4%	-7.7%	41.9%	-25.2%	.
COc1cc(/C=C2\SC(=S)N(C(C(=O)O)c3ccccc3)C2=O)cc(OC)c1OC (stereo not given)	.	-0.4%	-13.2%	-5.6%	?	12.4%	.
Cc1cc(S(=O)(=O)Nc2nc(CN3CCOCC3)nc3sc4c(c23)CCC4)cc(C)c1C	-11.7%	.	-14.1%	?	25.1µM*	17.8µM*	?	Pol kappa inh-2=?
CC(C)OC(=O)C(C(=O)C(F)(F)F)c1cc(NS(=O)(=O)c2ccc3ccccc3c2)c2ccccc2c1O (stereo not given)	2.6%	-6.1%	?	-15.2%	?	?	.	GALK inh confirm=?;GALK redox cs=-0.9%;HEK293 viability=-14.4%
Cc1ccc(S(=O)(=O)Nc2nc(CN3CCOCC3)nc3sc(C(=O)O)c(C)c23)cc1	.	.	.	.	.	12.6µM*	30.1*
O=C(COc1ccc([N+](=O)[O-])cc1)Nc1nnc(-c2cccnc2)s1	-8.6%	15.8µM*	?	?	17.8µM*	39.8µM*	?	Pol kappa inh-2=47.4*
O=C1CCc2cc(S(=O)(=O)Nc3ccc4c(c3)OCCO4)ccc2N1	0.9%	.	.	.	.	.	.
O=C(COc1ccccc1)NCCSCc1ccco1	.	?	-3.1%	?	?	14.1µM*	?
